G9a inh = G9a (human) methyltransferase inhibition; Q96KQ7; G9a H3K9 monomethylation, AlphaScreen, 2 h; Potency, µM (doses to about 102 µM), inactives show at the highest dose activity, negative = inhibition, hits mostly inhibitors; 8.8% of 350,000 active; note: % is set by controls: 0 for no effect and ±100 for the full control effect; nearly all actives have a fitted effect of over 75% in size
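Readings reflect AlphaScreen signal from monomethyl-H3K9 antibody detection. HMT at 20 nM; substrate b-H3K9 500 nM; cofactor SAM 20 uM; 2 h RT reaction; compounds tested as titrations in qHTS with 15 min preincubation.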
Glioma ERSR ind = inducers of ER stress response in human glioma cells; Potency, µM, for inactives: top-dose activation, usual class: activators; U87-MG GRP78 promoter luciferase reporter, 16 h; AID 602332; 0.02% of 420,000 active; note: series mostly up to about 76 µM; % of control where 0% means no effect; nearly all actives have a fitted effect of over 35% in size
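Stably transfected U87-MG glioma cells carrying a GRP78-based luciferase sensor; 16 h compound incubation. Luminescence end-point read 10 min after Bright-Glo addition at room temperature.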
Sfp inh = inhibitors of Bacillus subtilis Sfp phosphopantetheinyl transferase; Q9F4F7; Biochemical Sfp PPTase activity, qHTS; Potency, µM, inactives show largest response in the series, negative = inhibition, hits mostly inhibitors; 3.5% of 310,000 active; AID 1490;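 note: the enzyme is Sfp with the accession as filed and its product quenches rhodamine fluorescence; 0% = enzyme reaction without inhibitor and -100% = no enzyme wells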
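Fluorescence-quenching assay with 15 nM Sfp, 5 uM rhodamine-CoA and 12.5 uM BHQ-2-labelled ybbR peptide in pH 7.6 Hepes/MgCl2 buffer. Enzyme was pre-incubated with compound for 15 min at room temperature. Rate was taken from the 30-min fluorescence change (525/598 nm).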
VDR inh = vitamin D3 receptor (human) inhibition; P11473; VDR-SRC2-3 peptide fluorescence polarization, 2 h; Potency, µM, for the others: max response, negative = inhibition, actives largely listed as inhibitors; 0.93% of 400,000 active; AID 504847; note: % is set by controls: 0 for no effect and ±100 for the full control effect
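Reagent solutions, kept cold and dark, are dispensed first; compounds are then pinned in at 23 nl, plates briefly spun, and incubated 2 h at ambient temperature. Inhibition of VDR–SRC2-3 peptide binding is read by fluorescence polarization.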
ALOX12 inh = ALOX12 (human) lipoxygenase inhibition | 1.1% of 580,000 active | Potency, µM (doses to about 108 µM), without a hit: top-dose activity change, negative = inhibition, hits mostly inhibitors | purified 12hLO, xylenol orange hydroperoxide absorbance | AID 1671190 | P18054; note: % is set by controls: 0 for no effect and ±100 for the full control effect
Target sequence (P18054 whole entry, looked up): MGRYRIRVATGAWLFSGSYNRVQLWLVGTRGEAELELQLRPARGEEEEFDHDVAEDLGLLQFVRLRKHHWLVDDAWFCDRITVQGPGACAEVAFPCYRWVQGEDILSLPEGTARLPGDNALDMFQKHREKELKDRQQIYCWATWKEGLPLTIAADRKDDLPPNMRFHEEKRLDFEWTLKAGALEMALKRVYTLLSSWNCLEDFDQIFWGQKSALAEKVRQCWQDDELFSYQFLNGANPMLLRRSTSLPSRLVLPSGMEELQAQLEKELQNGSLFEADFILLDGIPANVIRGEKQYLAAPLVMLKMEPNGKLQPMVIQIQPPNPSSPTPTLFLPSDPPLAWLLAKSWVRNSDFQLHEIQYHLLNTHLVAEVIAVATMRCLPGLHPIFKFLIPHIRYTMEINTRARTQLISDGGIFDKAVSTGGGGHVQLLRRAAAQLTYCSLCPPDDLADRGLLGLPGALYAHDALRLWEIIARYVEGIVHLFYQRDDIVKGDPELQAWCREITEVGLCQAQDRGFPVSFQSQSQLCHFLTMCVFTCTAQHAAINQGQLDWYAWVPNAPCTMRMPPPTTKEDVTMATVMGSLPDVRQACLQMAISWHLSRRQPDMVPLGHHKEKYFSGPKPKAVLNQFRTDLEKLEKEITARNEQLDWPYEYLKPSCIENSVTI
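Purified human 12hLO (150 nM final) in 25 mM Hepes, 0.01% Triton X-100, pH 7.0 was preincubated 15 min at room temperature with compound. Then 40 uM arachidonic acid was added, 30 min. Hydroperoxide was read by Fe-XO absorbance ratio 573/405 nm.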
Active calls of the source: *; ? = inconclusive; · = no result shown; ! = a repeat was not active; [ ] = dose if it differs, or a comment. Shown is part of a subset that was picked to be rich in hits. Calls come from the whole dose curve; as a rule, active = well fitted curve in the direction sought with a large enough effect; inconclusive = small, poorly fitted or top-dose-only effect, or another doubt; inactive = no such curve, though single readings can be large; an effect the other way counts as inactive or inconclusive. Potency is the fitted concentration of half-maximal effect.

SMILES	G9a inh	Glioma ERSR ind	Sfp inh	VDR inh	ALOX12 inh
COC(=O)C1=C(C)NC(C)=C(C(=O)OCCN2CCN(C(c3ccccc3)c3ccccc3)CC2)C1c1cccc([N+](=O)[O-])c1 (stereo not drawn)	?	-3%	-29%	-21%	-1%[57.4 µM]
O=c1c2ccccc2c(/C=N/n2cnnc2)c(O)n1-c1ccccc1F	71µM*	-3%	-8%	-15%	-13%
COc1cc(NC(=O)c2ccccc2)c(OC)cc1NC(=O)CN1CCCCC1	?	-3%	10%	-8%	0%
COc1ccc(-n2c(Cc3cccn3C)nnc2SCC(=O)NCc2ccccc2Cl)cc1	50µM*	-2%	-11%	0%	407%
Cc1ccccc1-n1cc(-c2ccnc(NC(C)Cc3ccncc3)n2)cn1 (stereo not drawn)	·	·	·	·	79%
Cc1[nH]c2ccccc2c1C(=O)COC(=O)c1ccccc1O	·	1%	·	5%	?
CC(C)(C)C1CCc2c(sc(NC(=O)c3noc4c3CCCC4)c2C#N)C1 (stereo not drawn)	7.1µM*	-3%	·	?	?
CCOc1c(OC)cccc1-c1nc2ccccc2s1	·	·	·	·	35%
Cc1ccc(NC(=O)Cn2c(-c3ccccc3)nc(C)c(CCO)c2=O)c(C)c1	·	·	·	·	-9%
Cc1c(Cl)cccc1NC(=S)/C(=C(\[O-])c1ccc(Cl)s1)[n+]1ccccc1	?	-5%	-11%	-3%	?
O=C(O)c1cc(-c2ccc(-c3ccc(F)cc3)o2)nc2ccccc12	-101%[59 µM]	-7%	3.5µM*	?	?
C/C(=N\NC(=S)NCc1ccccc1)c1ccc2ccccc2c1	1%[59 µM]	-5%	-14%	-12%	45µM*
CCC(C)C1=CC(=Nc2c(C)n(C)n(-c3ccccc3)c2=O)C=C(C(C)CC)C1=O (stereo not drawn)	?	-4%	12%	-17%	-13%
CC(C)(C)c1nnc2c3cnn(-c4ccccc4)c3ncn12	·	·	·	·	-26%
O=C(NCc1ccccc1Cl)c1ccc2c(c1)NC(=O)C(CS(=O)(=O)Cc1ccc(F)cc1Cl)N2 (stereo not drawn)	?	-5%	·	-7%	?
COc1ccc(CNC(=O)[C@H](C)NC(=O)[C@@H]2Cc3ccccc3CN2)cc1	71µM*	-4%	-2%	14%	-24%
Cc1cc2nc(-c3cccc(NC(=O)COc4ccc([N+](=O)[O-])cc4)c3)oc2cc1C	·	·	·	·	36%
CCOc1ccc(-n2c(-c3ccc(Br)cc3)c[n+]3c2CCCCC3)cc1	1.1µM*	-3%	6%	5%	-3%
CCCOc1cc(N(CC)CC)ccc1/C=C(/C#N)c1nc2ccc(C)cc2[nH]1	20µM*	7%	?	4%	?
CCOC(=O)N1CCc2c(sc(NCc3cc(OC)c(OC)cc3OC)c2C(=O)Nc2ccc(OCC)cc2)C1	3.2µM*	-5%	·	-28%	1%
O=C(Nc1ccccc1)c1cccc(OCc2ccccc2)c1	·	·	·	·	-23%
COc1cc(/C=C(/C#N)C(=O)Nc2cccc(C(F)(F)F)c2)ccc1OC(F)F	·	·	·	·	-22%
CC(=O)NC(c1ccc(C)cc1)c1cc([N+](=O)[O-])c2cccnc2c1O (stereo not drawn)	35µM*	-11%	?	-1%	45µM*
COCCCNC(=O)CN(C)C(=O)CCc1ncc(-c2ccccc2)o1	·	·	·	·	45%
COc1cccc(OC)c1OC(=O)/C=C/c1ccc(C)o1	50µM*	-4%	-11%	34%	?
SMILES	G9a inh	Glioma ERSR ind	Sfp inh	VDR inh	ALOX12 inh
CCOc1ccccc1NC(=O)Cn1c(=O)c(-c2noc(C)n2)c2n(c1=O)CCCCC2	·	·	·	·	-2%
Cc1c(CC(=O)Nc2nc3ccccc3[nH]2)c(=O)oc2c(C)c(O)ccc12	·	·	·	·	-29%
NC(=O)c1sc(=S)n2c1[nH]c(=O)c1sccc12	18µM*	3%	40µM*	0%	?
COc1ccc(CCC(=O)Nc2cccc(-c3nnc4n3CCCC4)c2)cc1	·	·	·	·	51%
COc1ccc(Cl)cc1NC(=O)CCc1ncc(-c2ccc(F)cc2)o1	·	·	·	·	3%
CCCN=Cc1sc2ccc(OCC)cc2c1O	?	3%	50µM*	-9%	?
O=[N+]([O-])c1ccccc1-c1ccc(C(=S)N2CCN(c3ccccc3)CC2)o1	·	-3%	18µM*	79µM*	?
COc1ccc(/C=C2\CCC(C3CCCC3)C2=O)c(OC)c1OC (stereo not drawn)	-4%[2.33 µM]	4%	-4%	-15%	-4%
CC(=O)C1=C(O)C(=O)N(Cc2ccco2)C1c1ccc2c(c1)OCO2 (stereo not drawn)	50µM*	2%	-11%	1%	?
COc1ccc(CN2CCc3ccccc3C2)c(OC)c1	-128%[59 µM]	-6%	-19%	3%	?
CC(=O)N1CC2(CCN(Cc3ccc(Cl)cc3)C2)Cc2ccccc21 (stereo not drawn)	·	·	·	·	40µM*
CCNC(=S)Nc1sc2c(c1C#N)CCC(C)C2 (stereo not drawn)	?	-2%	-19%	-1%	?
Cc1c(N=NC2=C(O)CC(C)(C)CC2=O)c(=O)n(-c2ccccc2)n1C	-12%[12.7 µM]	-4%	40µM*	?	-30%
O=C(c1cc(C2CC2)nc2c1c(C1CCCN1)nn2-c1ccccc1)N1CCC(F)CC1 (stereo not drawn)	·	·	·	·	-6%[6.33 µM]
O=C1c2cccc3cccc(c23)C(=O)N1CCCN1CCN(c2ccc(F)cc2)CC1	40µM*	2%	0%	-6%	3%
CCOC(=O)c1ccc(NC(=O)c2c(NCc3cc(OC)c(OC)cc3OC)sc3c2CCCC3)cc1	7.1µM*	-2%	·	-7%	?
CCOC(=O)C1=C(C)NC(=O)NC1c1ccc(N(C)C)cc1 (stereo not drawn)	?	-3%	13%	3%	?
c1ccc(-c2ccc(OCCCNC3CCCC3)cc2)cc1	·	-3%	?	1%	?
O=C1/C(=C\c2ccccn2)SC(=S)N1Nc1ncc(C(F)(F)F)cc1Cl	10µM*	0%	50µM*	?	·
O=C(O)c1cccc(N2C(=O)/C(=C/c3ccc([N+](=O)[O-])cc3)C=C2c2ccccc2)c1	16µM*	-7%	?	?	35µM*
O=S(=O)(c1ccc2nc(N3CCN(c4ccccc4)CC3)ccc2c1)N1CCCC1	·	·	·	·	3.5µM*
Cc1sc2nc(-c3cccnc3)[nH]c(=O)c2c1-c1ccccc1	11µM*	-1%	45µM*	-14%	?
Cc1nn(-c2ccccc2)c(C)c1CC(=O)N1CCN(S(=O)(=O)c2ccccc2F)CC1	·	·	·	·	43%
CC(=O)N1N=C(c2cccc([N+](=O)[O-])c2)OC1c1ccc(Cl)cc1Cl (stereo not drawn)	-24%	-1%	-7%	10%	-11%
COc1ccc(Nc2ccc3cc(S(=O)(=O)N4CCCC4)ccc3n2)cc1OC	14µM*	-4%	·	9%	?
COc1ccc(CNN2CCCCC2C(=O)Nc2ccc(OC)c(OCC(C)C)c2)cc1OC (stereo not drawn)	20µM*	-2%	-21%	-2%	?
CC1CCCN(C(=O)C2CCN(C(=O)c3cc4ccccc4n3C)CC2)C1 (stereo not drawn)	·	·	·	·	24%
COc1ccc(CC(=O)Nc2ccc(OC)c(NC(=O)c3ccco3)c2)cc1	50µM*	-5%	-23%	4%	0%
Cc1cc(C)c(C#N)c(Cl)n1	-1%[59 µM]	-1%	6%	-2%	-7%
